The list is not random: actives were taken first. Their share in the collection is about 7.4%.
SNCA expr inhib: Primary qHTS assay for inhibitors of alpha-synuclein gene (SNCA) expression; Potency, µM (series often up to 57.2 µM), for the others: top-dose activity change, negative = inhibition, actives largely listed as inhibitors; 140,000 tested, 0.17% active; HEK-293 SNCA-luciferase knock-in, luminescence, 24 h;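 further: plate controls were DMSO cells for no effect and cell-free wells for full effect; nearly all actives have a fitted effect of over 45% in size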
hNpr1 antagonist: Natriuretic polypeptide receptor (hNpr1) antagonism - Primary qHTS; Atrial natriuretic peptide receptor 1 (Homo sapiens), P16066; HEK293 hNpr1 GloSensor cGMP, ANP-stimulated luminescence; Potency, µM (doses to about 46.3 µM), inactives show at the highest dose activity change, negative = inhibition, hits mostly inhibitors; 76,000 tested, 1.6% active; AID 1347048, 2019; calls by dose curve; further: nearly all actives have a fitted effect of over 60% in size
Target sequence (P16066 whole entry, looked up): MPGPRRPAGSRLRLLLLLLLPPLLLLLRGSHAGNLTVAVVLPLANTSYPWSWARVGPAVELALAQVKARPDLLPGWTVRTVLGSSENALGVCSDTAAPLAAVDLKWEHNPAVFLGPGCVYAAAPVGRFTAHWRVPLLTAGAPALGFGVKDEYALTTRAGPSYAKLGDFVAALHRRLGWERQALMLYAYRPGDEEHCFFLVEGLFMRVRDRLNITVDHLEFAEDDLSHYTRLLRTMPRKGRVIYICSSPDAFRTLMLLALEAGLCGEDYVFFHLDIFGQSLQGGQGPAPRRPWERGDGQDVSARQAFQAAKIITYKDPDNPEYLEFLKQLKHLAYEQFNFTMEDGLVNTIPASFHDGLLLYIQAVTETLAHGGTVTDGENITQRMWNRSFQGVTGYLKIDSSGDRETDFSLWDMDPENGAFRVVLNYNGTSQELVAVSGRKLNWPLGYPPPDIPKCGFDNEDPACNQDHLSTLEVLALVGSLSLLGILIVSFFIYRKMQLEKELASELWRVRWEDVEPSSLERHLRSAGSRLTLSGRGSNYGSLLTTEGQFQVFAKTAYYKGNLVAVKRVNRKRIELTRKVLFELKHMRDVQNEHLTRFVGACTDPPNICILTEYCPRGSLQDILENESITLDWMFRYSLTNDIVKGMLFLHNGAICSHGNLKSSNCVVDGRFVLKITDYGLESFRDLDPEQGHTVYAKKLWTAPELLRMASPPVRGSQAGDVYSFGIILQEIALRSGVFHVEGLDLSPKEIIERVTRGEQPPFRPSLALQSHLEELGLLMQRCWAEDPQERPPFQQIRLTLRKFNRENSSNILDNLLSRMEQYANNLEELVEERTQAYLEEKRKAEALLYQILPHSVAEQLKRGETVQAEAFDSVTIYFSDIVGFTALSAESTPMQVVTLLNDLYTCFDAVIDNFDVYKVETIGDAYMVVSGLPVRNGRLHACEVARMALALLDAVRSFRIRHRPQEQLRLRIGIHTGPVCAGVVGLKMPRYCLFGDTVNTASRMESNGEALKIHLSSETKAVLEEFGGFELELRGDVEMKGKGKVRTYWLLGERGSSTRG
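Compound pre-incubated 30 min at room temperature on GloSensor-loaded HEK293 cells stably carrying hNpr1 and the pGS-40F cGMP biosensor. Stimulation uses hNppA at 0.1 nM final; luminescence is taken at baseline and 20 min post-agonist.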
SNCA viab count: GF-AFC viability counterscreen for inhibitors of alpha-synuclein gene (SNCA) expression; HEK-293-SNCA-luc viability, GF-AFC fluorescence, 24 h; Potency, µM (highest dose often 57.1 µM), for the others: top-dose activity change, negative = cytotoxicity, actives largely listed as cytotoxic; 150,000 tested, 0.12% active; AID 1671193, 2021;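 further: 0% = DMSO-treated cells and -100% = medium-only wells without cells; nearly all actives have a fitted effect of over 30% in size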
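Cytotoxicity counterscreen: after 24 h compound treatment of genome-edited SNCA-luciferase HEK-293 cells, live-cell protease substrate GF-AFC read by fluorescence after 30 min; activity scaled between DMSO (0%) and medium-only (-100%), curves Hill-fitted.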
NIH3T3 tox: Cytotoxic Profiling in NIH 3T3 Cell Line of Diverse Libraries Using Quantitative High-Throughput Screening; NIH 3T3 viability, CellTiter-Glo ATP luminescence, 48-72 h; Potency, µM (doses to about 96.7 µM), for inactives: at the highest dose activity change, negative = cytotoxicity, hits mostly inhibitors; 94,000 tested, 4.3% active; AID 1345082, 2018; further: nearly all actives have a fitted effect of over 55% in size
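ATP-dependent luminescence (CellTiter-Glo) served as the viability signal for NIH 3T3 cells treated with compound for 48 or 72 hr at 37 °C.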
HEK293 tox: Cytotoxic Profiling in HEK 293 Cell Line of Diverse Libraries Using Quantitative High-Throughput Screening; Potency, µM (series often up to 115 µM), for inactives: top-dose activity change, negative = cytotoxicity, actives largely listed as inhibitors; HEK 293 viability, ATP luminescence (CellTiter-Glo), 48-72 h; 94,000 tested, 6.6% active; further: nearly all actives have a fitted effect of over 60% in size
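Viability of HEK 293 cells, plated at 250 cells/well, was judged by cellular ATP after compound treatment for 48 or 72 hr. Luminescence was imaged 10 min after CellTiter-Glo addition at room temperature.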
FLuc inh: Firefly luciferase inhibition profiling of diverse chemical library using quantitative high-throughput screening | Luciferin 4-monooxygenase (Photinus pyralis), P08659 | purified P. pyralis luciferase, luminescence, biochemical | Potency, µM (series often up to 115 µM), most hits filed as inhibitors | 76,000 tested, 2.5% active; further: nearly all actives have a fitted effect of over 65% in size
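Luminescence read by CCD imaging after purified firefly luciferase (10nM final) was added to substrate buffer holding 10uM D-luciferin and 10uM ATP, pH 7.5, pre-dosed with compound.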
* = called active by the depositor; [ ] = dose if it differs, or a comment. Unless noted, the call rests on the fitted dose curve; in most records, active means well fitted curve in the direction sought with a large enough effect; inconclusive means small, poorly fitted or top-dose-only effect, or another doubt; inactive means no such curve, though single readings can be large; an effect the other way counts as inactive or inconclusive. Unless noted, on the % scale 0 is the no-effect control and ±100 the full control effect; potency means the concentration at half of the fitted maximal effect.

For Cc1ccc(C(=O)N2CCC[C@H]2c2nc(-c3ccccc3Cl)no2)cc1C the results were SNCA expr inhib 6%, hNpr1 antagonist -5%, SNCA viab count -4%, NIH3T3 tox inconclusive, HEK293 tox inconclusive and FLuc inh inactive.
CCc1ccc(N2CC(c3noc(-c4cccc(OC)c4OC)n3)CC2=O)cc1 (stereo not given) was read as SNCA expr inhib 0%, hNpr1 antagonist 3%, SNCA viab count 6%, NIH3T3 tox 28µM*, HEK293 tox 79µM* and FLuc inh inactive.
`O=C(N[C@@H]1CCC[C@@H]1C(=O)N1CCN(c2cccc(Cl)c2)CC1)c1ccncc1` gave SNCA expr inhib 1%, hNpr1 antagonist -1%, SNCA viab count 1%, NIH3T3 tox inconclusive, HEK293 tox inconclusive and FLuc inh inactive.
For CC(Nc1ccc(-c2nc(CCCc3ccccc3)no2)cn1)c1cnn(C)c1 (stereo not given) the results were SNCA expr inhib 142%, hNpr1 antagonist -24%, SNCA viab count -4%, NIH3T3 tox inconclusive, HEK293 tox inconclusive and FLuc inh 16µM*.
`CC(=O)Nc1cccc(-c2cnc3n[nH]c(-c4sccc4C)c3n2)c1` gave SNCA expr inhib 30%[87.6 µM], hNpr1 antagonist inconclusive, SNCA viab count inconclusive, NIH3T3 tox inconclusive, HEK293 tox 32µM* and FLuc inh inconclusive.
Screening c1cc(-c2cc3c(ccn3Cc3ccncc3)c(N3CCOCC3)n2)c2[nH]ncc2c1 returned SNCA expr inhib inconclusive, hNpr1 antagonist -13%[70.6 µM], SNCA viab count -29%[87.6 µM], NIH3T3 tox inconclusive, HEK293 tox 89µM* and FLuc inh inactive.
For COc1cccc(CN2CC[C@H](c3nc4cc(Cl)ccc4o3)C2)c1 the results were SNCA expr inhib 26%[87.6 µM], hNpr1 antagonist -1%[70.6 µM], SNCA viab count 12%[87.6 µM], NIH3T3 tox 89µM*, HEK293 tox inconclusive and FLuc inh inconclusive.
CCC(=O)N1CCc2ccc(C(=O)NC3CC3)cc21 was read as SNCA expr inhib 3%, hNpr1 antagonist 2%, SNCA viab count -8%, NIH3T3 tox 4%, HEK293 tox -5% and FLuc inh inactive.
CC(C)Cc1cc(C[C@@H]2C[C@H](NC(=O)c3ccco3)C2(C)C)no1 was read as SNCA expr inhib -8%[87.6 µM], hNpr1 antagonist -17%[70.6 µM], SNCA viab count -24%[87.6 µM], NIH3T3 tox inconclusive, HEK293 tox 71µM* and FLuc inh inactive.
For CCC(CC)NC(=O)C1CCN(c2cn[nH]c(=O)c2)C1 (stereo not given) the results were SNCA expr inhib -14%, hNpr1 antagonist -1%, SNCA viab count 3%, NIH3T3 tox inactive, HEK293 tox inactive and FLuc inh inactive.
For Cc1nn(-c2ccccc2)c2c1C(C1CC1)N(C1CCN(C(=O)c3ccc(Cl)cc3)CC1)C2=O (stereo not given) the results were NIH3T3 tox -16% and HEK293 tox -4%.
Cc1cc(NC(=O)c2ccc3c(c2)N(C)C2CCCN2C3=O)ccc1Br (stereo not given) was read as SNCA expr inhib 129%, hNpr1 antagonist -6%, SNCA viab count -1%[12.5 µM], NIH3T3 tox inactive, HEK293 tox 3% and FLuc inh inconclusive.
CN(Cc1ccccc1)Cc1cc(C[C@H]2CNCC[C@H]2CC(=O)NCc2cccs2)no1 was read as SNCA expr inhib -3%, hNpr1 antagonist -14%, SNCA viab count -23%, NIH3T3 tox -35%, HEK293 tox inconclusive and FLuc inh inactive.
`Cc1ccc(-n2cc(CN3CCC(CCO)CC3)c(-c3cccc(C)c3)n2)cc1` gave SNCA expr inhib -11%, hNpr1 antagonist -13%, SNCA viab count -10%, NIH3T3 tox inconclusive, HEK293 tox inconclusive and FLuc inh inactive.
`COCCNC(=O)C(C)(C)Oc1nn(Cc2cccc(Cl)c2)c2ccccc12` gave SNCA expr inhib -19%[87.6 µM], hNpr1 antagonist -27%[70.6 µM], SNCA viab count inconclusive, NIH3T3 tox inconclusive, HEK293 tox 79µM* and FLuc inh inactive.
For Cc1nc2cccnc2n1CC1CCCN(S(=O)(=O)c2ccc3c(c2)CCCC3)C1 (stereo not given) the results were SNCA expr inhib -19%, hNpr1 antagonist inconclusive, SNCA viab count -8%, NIH3T3 tox inconclusive, HEK293 tox inconclusive and FLuc inh inactive.
`COc1ccc2[nH]c(C(=O)N3CCCN(S(=O)(=O)c4ccccc4)CCC(=O)NCC3)cc2c1` gave SNCA expr inhib 43%, hNpr1 antagonist -1%, SNCA viab count 2%, NIH3T3 tox -22%, HEK293 tox inconclusive and FLuc inh inactive.
O=C(c1ccc2nc(-c3ccccn3)oc2c1)N1CCCCC1 was read as SNCA expr inhib inconclusive, SNCA viab count 4%[87.6 µM], NIH3T3 tox 20µM* and HEK293 tox 28µM*.
For COc1ccc(Cl)cc1C(=O)N1CCN(c2cc(-c3cccs3)[nH]n2)CC1 the results were SNCA expr inhib -22%, hNpr1 antagonist inconclusive, SNCA viab count -11%, NIH3T3 tox inconclusive, HEK293 tox inconclusive and FLuc inh inactive.
Screening Cc1cccc(-c2ccc(CN)cc2)c1 returned SNCA expr inhib 27%[87.6 µM], SNCA viab count 5%[87.6 µM], NIH3T3 tox 32µM* and HEK293 tox 63µM*.
Cc1cc2c(-c3ccc(CO)cc3)nc(-c3c(C)noc3C)cc2[nH]1 was read as SNCA expr inhib 58%[87.6 µM], hNpr1 antagonist -1%[70.6 µM], SNCA viab count -7%[87.6 µM], NIH3T3 tox 10µM*, HEK293 tox inconclusive and FLuc inh inactive.
`O=C(CCn1cccn1)N1CCc2nn(Cc3ccccc3)c(=O)n2CC1` gave SNCA expr inhib 5%, hNpr1 antagonist -13%, SNCA viab count -3%, NIH3T3 tox -14%, HEK293 tox -1% and FLuc inh inactive.
CC(=O)NC1(C)CCCN(Cc2cccc(-c3ccccc3)c2)C1 (stereo not given) was read as SNCA expr inhib 12%[87.6 µM], hNpr1 antagonist -2%[70.6 µM], SNCA viab count 2%[87.6 µM], NIH3T3 tox inconclusive, HEK293 tox inconclusive and FLuc inh inactive.

Compound activity as filed in PubChem.
